Assay [1] in a line: qHTS assay to test for compound auto fluorescence at 535 nm (green) in HEK293 cells (AID 720680). On the technique in general: Quantitative high-throughput screening tests each substance at several concentrations.
Assay [2] in a line: qHTS assay to test for compound auto fluorescence at 460 nm (blue) in HEK293 cell free culture (AID 720681). The procedure, abridged: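 Compounds were added to cell-free DMEM with 10% FBS and fluorescence read directly. The blue channel used 405 nm excitation and 460 nm emission, with triamterene as the reference fluorophore.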
The nature of assay [3]: qHTS assay to test for compound auto fluorescence at 535 nm (green) in HEK293 cell free culture (AID 720682). The method in brief:
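Each library compound, or DMSO control, is added by pintool to medium alone, comprising DMEM and 10% FBS. Emission at 535 nm following 485 nm excitation is quantified against fluorescein.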

Assay [4] can be described thus: qHTS assay to test for compound auto fluorescence at 590 nm (red) in HEK293 cell free culture (AID 720683). The procedure, abridged: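 Cell-free wells of DMEM with 10% FBS received compound, and intrinsic fluorescence was read at excitation/emission 540/590 nm. Values expressed as equivalence to Rose Bengal sodium.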
A short description of assay [5]: qHTS assay to test for compound auto fluorescence at 590 nm (red) in HepG2 cell free culture (AID 720684). The procedure, abridged:
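Compounds are added to culture medium (MEM, 10% FBS) lacking cells, then fluorescence is read at excitation 540 nm, emission 590 nm, with Rose Bengal sodium as the equivalency standard.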

Assay [6] can be described thus: qHTS assay to test for compound auto fluorescence at 460 nm (blue) in HepG2 cell free culture (AID 720685). The method in brief: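 Compound (23 nL) or DMSO pinned into cell-free MEM with 10% FBS; blue fluorescence read at 405/460 nm excitation/emission, expressed as auto-fluorescence equivalency to triamterene.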
A short description of assay [7]: qHTS assay to test for compound auto fluorescence at 535 nm (green) in HepG2 cell free culture (AID 720686).
Assay [8] can be described thus: qHTS assay to test for compound auto fluorescence at 460 nm (blue) in HepG2 cells (AID 720687). The method in brief: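 HepG2 cells in MEM with 10% FBS, attached overnight at 37 C, were exposed to compound or DMSO for 1 hr at 37 C, 5% CO2. Blue fluorescence was read at 405/460 nm, with triamterene as reference fluorophore.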
A short description of assay [9]: qHTS assay to identify small molecule antagonists of the glucocorticoid receptor (GR) signaling pathway - cell viability counter screen (AID 720693). Also: nearly all actives have a fitted effect of over 55% in size. Also: potency is read from the fitted curve at half-maximal effect.
The nature of assay [10]: qHTS assay for identifying genotoxic compounds that show differential cytotoxicity against isogenic chicken DT40 cell lines with known DNA damage response pathways - wild type cell line (AID 743012). Also: nearly all actives have a fitted effect of over 60% in size. Also: potency is read from the fitted curve at half-maximal effect. The method in brief:
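Wild-type DT40 cells (300/well) exposed to compounds for 40 hours at 37 C/5% CO2. Viability read by CellTiter-Glo luminescence after 30 min at room temperature.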

Assay [11] in a line: qHTS assay for identifying genotoxic compounds that show differential cytotoxicity against isogenic chicken DT40 cell lines with known DNA damage response pathways - Rev3 mutant cell line (AID 743014). Also: nearly all actives have a fitted effect of over 55% in size. Also: potency is read from the fitted curve at half-maximal effect.
Assay [12] can be described thus: qHTS assay for identifying genotoxic compounds that show differential cytotoxicity against isogenic chicken DT40 cell lines with known DNA damage response pathways - Rad54/Ku70 mutant cell line (AID 743015). Also: nearly all actives have a fitted effect of over 60% in size. Also: potency is read from the fitted curve at half-maximal effect.
Assay [13] is described as follows: qHTS assay to identify small molecule antagonists of the androgen receptor (AR) signaling pathway - cell viability counter screen (AID 743033; also: nearly all actives have a fitted effect of over 45% in size; also: potency is read from the fitted curve at half-maximal effect).
The nature of assay [14]: qHTS assay to identify small molecule antagonists of the androgen receptor (AR) signaling pathway using the MDA cell line - cell viability counter screen (AID 743041; also: nearly all actives have a fitted effect of over 45% in size). The procedure, abridged: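 Same-well cytotoxicity was assessed by CellTiter-Fluor in MDA-kb2 AR-luc cells after 16 h of compound treatment under R1881 agonism.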
Assay [15] addresses Androgen receptor (Homo sapiens) (UniProt P10275). The experiment in a line: qHTS assay to identify small molecule antagonists of the androgen receptor (AR) signaling pathway (AID 743035; active = well fitted inhibition curve with a large enough effect in the signal ratio in the repeat runs, not every such curve was filed as active; the % refers to the signal ratio). The procedure, abridged: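 HEK293 cells stably carrying UAS-beta-lactamase reporter, 2,000/well, given compounds plus R1881 agonist and incubated 16 h at 37C. LiveBLAzer B/G FRET substrate then added for 2 h at room temperature before fluorescence reading.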

For assay [16] the target is unchanged. The experiment in a line: qHTS assay to identify small molecule agonists of the androgen receptor (AR) signaling pathway (AID 743036; active = well fitted activation curve with a large enough effect in the signal ratio in the repeat runs, with a control signal flat, not every such curve was filed as active; the % refers to the signal ratio). The method in brief: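 Following a 4 h settling period, AR-UAS-bla HEK293 cells were dosed with compounds for 16 h at 37C. A 2 h room-temperature incubation with LiveBLAzer B/G FRET substrate preceded the fluorescence measurement.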

Assay [17] has the same target. Put plainly: qHTS assay to identify small molecule agonists of the androgen receptor (AR) signaling pathway using the MDA cell line (AID 743040; also: nearly all actives have a fitted effect of over 20% in size). The procedure, abridged: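 Human breast carcinoma MDA-kb2 reporter cells (MMTV-luc, AR/GR elements) were treated for 16 h at 37C in 0% CO2 following a 5 h settling period. Signal was quantified by ONE-Glo luminescence.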

Assay [18] shares this target. Put plainly: qHTS assay to identify small molecule antagonists of the androgen receptor (AR) signaling pathway using the MDA cell line (AID 743042; also: nearly all actives have a fitted effect of over 55% in size). The procedure, abridged:
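MDA-kb2 breast carcinoma cells carrying MMTV-luciferase (AR/GR responsive) were co-treated with compounds and the agonist R1881 for 16 h at 37C. Inhibition read as ONE-Glo luminescence; CellTiter-Fluor fluorescence measured in parallel for cytotoxicity.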

Assay [19] addresses Glucocorticoid receptor (Homo sapiens) (UniProt P04150). The experiment in a line: qHTS assay to identify small molecule antagonists of the glucocorticoid receptor (GR) signaling pathway (AID 720692; active = well fitted inhibition curve with a large enough effect in the signal ratio in the repeat runs, not every such curve was filed as active; the % refers to the signal ratio; also: potency is read from the fitted curve at half-maximal effect). The method in brief: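 GR-bla HeLa cells carrying a GRE-driven beta-lactamase reporter received compound after 4 h plating, then dexamethasone (5 nM final). After 18 h at 37C, the FRET substrate was loaded for 2 h at room temperature and fluorescence read.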

Molecules are shown by their SMILES. Results filed as inconclusive are left out. Activity calls are given as the source filed them. Unless noted, calls follow the shape of the dose curve; as a rule, active = well fitted curve in the direction sought with a large enough effect in the repeat runs; inconclusive = weak or mixed curves; inactive = no such curve, though single readings can be large; an effect the other way counts as inactive or inconclusive.

Chain of Androgen receptor (Homo sapiens) (P10275 whole entry, looked up): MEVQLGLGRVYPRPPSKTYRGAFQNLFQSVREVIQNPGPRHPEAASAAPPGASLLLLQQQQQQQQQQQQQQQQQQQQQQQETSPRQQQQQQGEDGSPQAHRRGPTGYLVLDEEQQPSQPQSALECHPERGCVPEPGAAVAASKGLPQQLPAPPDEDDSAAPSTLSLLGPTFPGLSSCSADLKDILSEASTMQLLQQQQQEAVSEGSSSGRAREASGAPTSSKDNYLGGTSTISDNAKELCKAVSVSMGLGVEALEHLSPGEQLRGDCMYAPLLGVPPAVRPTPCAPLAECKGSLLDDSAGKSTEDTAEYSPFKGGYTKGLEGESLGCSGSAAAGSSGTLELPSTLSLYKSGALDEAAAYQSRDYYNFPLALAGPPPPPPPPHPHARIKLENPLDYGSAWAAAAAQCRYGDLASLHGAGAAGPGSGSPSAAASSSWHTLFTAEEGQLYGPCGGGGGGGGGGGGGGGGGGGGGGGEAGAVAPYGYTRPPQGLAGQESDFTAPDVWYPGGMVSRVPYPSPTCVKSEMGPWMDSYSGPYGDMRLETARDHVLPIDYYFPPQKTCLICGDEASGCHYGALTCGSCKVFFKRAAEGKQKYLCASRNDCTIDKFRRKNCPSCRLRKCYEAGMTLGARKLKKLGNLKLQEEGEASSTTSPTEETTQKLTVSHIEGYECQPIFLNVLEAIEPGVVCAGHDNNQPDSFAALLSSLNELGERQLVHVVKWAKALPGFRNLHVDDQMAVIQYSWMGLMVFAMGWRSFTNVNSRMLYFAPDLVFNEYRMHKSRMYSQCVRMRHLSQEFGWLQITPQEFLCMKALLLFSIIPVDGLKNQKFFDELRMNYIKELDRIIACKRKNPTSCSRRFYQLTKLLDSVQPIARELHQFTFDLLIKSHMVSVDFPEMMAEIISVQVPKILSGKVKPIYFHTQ
Chain of Glucocorticoid receptor (Homo sapiens) (P04150 whole entry, looked up): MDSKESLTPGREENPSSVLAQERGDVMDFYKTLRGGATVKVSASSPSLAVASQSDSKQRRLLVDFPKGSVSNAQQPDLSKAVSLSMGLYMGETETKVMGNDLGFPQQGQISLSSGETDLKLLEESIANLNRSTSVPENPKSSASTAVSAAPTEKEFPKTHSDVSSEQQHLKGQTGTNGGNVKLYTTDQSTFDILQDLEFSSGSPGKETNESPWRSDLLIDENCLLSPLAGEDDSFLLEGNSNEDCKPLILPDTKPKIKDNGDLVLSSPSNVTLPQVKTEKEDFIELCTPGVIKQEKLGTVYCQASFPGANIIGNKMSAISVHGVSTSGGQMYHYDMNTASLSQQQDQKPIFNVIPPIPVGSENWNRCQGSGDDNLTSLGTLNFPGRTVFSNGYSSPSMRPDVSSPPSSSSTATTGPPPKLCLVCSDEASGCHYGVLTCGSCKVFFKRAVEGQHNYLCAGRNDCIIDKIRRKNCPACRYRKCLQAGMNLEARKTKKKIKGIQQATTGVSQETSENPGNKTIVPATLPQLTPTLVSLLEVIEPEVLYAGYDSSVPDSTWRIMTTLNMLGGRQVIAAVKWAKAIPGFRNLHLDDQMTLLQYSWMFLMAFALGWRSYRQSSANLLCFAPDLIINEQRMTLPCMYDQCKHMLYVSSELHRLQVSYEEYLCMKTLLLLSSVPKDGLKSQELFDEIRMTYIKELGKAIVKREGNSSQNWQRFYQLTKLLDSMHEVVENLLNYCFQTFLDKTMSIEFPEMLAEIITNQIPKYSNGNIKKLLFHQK

For `Nc1nc2[nH]cc(CCc3ccc(C(=O)N[C@@H](CCC(=O)O)C(=O)O)cc3)c2c(=O)[nH]1`, the Potency entry in [1], in assay [2], in assay [3], in assay [4], in [5] and in assay [7] was “inactive” each time. Moreover, the Potency result in assay [9], in [13] and in [14] was “inactive” each time. Moreover, the compound was classed as inactive in assay [6] and in assay [8]. Further, the Potency in assay [10] is 0.0266 µM (active); in assay [11], 0.0119 µM (active); in [12], 0.0106 µM (active).
For `O=C(O)[C@H]1/C(=C/CO)O[C@@H]2CC(=O)N21`, the Potency entry in assay [1], in assay [2], in assay [3], in assay [4], in [5] and in [7] was “inactive” in each case. Besides, the Potency result in assay [9], in [10], in [11], in assay [12], in assay [13] and in assay [14] was “inactive” throughout. For the same compound, the call in assay [6] and in [8] was inactive.
Turning to `Cn1nnnc1SCC1=C(C(=O)O)N2C(=O)[C@@H](NC(=O)[C@H](OC=O)c3ccccc3)[C@H]2SC1`, the Potency entry in assay [1], in assay [2], in assay [3], in [4], in assay [5] and in assay [7] was “inactive” throughout. The Potency result in assay [9], in [10], in assay [11], in assay [12], in assay [13] and in [14] was “inactive” throughout. Moreover, the outcome in assay [6] and in [8] was inactive.
With `CCCC(=O)N1CCCN(c2nc(N)c3cc(OC)c(OC)cc3n2)CC1`, the Potency entry in assay [1], in [2], in [3], in assay [4], in assay [5] and in [7] was “inactive” in each case. For the same compound, the Potency result in assay [9], in assay [10], in assay [11], in [12], in [13] and in assay [15] was “inactive” throughout. The Potency result in assay [16], in assay [17], in assay [14] and in assay [18] was “inactive” throughout. The compound was called inactive in [6] and in [8].
Consider `CN1CCN(CCC=C2c3ccccc3Sc3ccc(S(=O)(=O)N(C)C)cc32)CC1`, for which the Potency result in assay [1], in assay [2], in assay [3], in assay [4], in assay [5] and in assay [7] was “inactive” each time. Also, the Potency result in assay [9], in assay [17] and in assay [14] was “inactive” in each case. In addition, the compound was called inactive in assay [6] and in assay [8]. The Potency is 10.6 µM (active) in assay [10], 13.3 µM (active) in [11], 16.8 µM (active) in assay [12] and 23.9 µM (active) in assay [13].
For `C#C[C@]1(OC(C)=O)CC[C@H]2[C@@H]3CCC4=CC(=O)CC[C@@H]4[C@H]3CC[C@@]21C`, the Potency entry in assay [1], in assay [2], in assay [3], in assay [4], in assay [5] and in assay [7] was “inactive” in each case. Further, in assay [14], the Potency entry is “inactive”. For the same compound, the result in assay [6] and in [8] was inactive. Moreover, the Potency in [19] is 2.13 µM (active); in assay [9], 6.01 µM (active); in [10], 4.22 µM (active); in [11], 10.6 µM (active); in assay [12], 8.41 µM (active).
Regarding `S=C1SCN(Cc2ccccc2)CN1Cc1ccccc1`, the Potency entry in assay [1], in [2], in assay [3], in assay [4], in [5] and in [7] was “inactive” each time. In addition, the Potency result in assay [9] and in assay [13] was “inactive” throughout. The outcome in assay [6] and in assay [8] was inactive. In addition, the Potency in [10] was 10.6 µM (active); in assay [11] it was 13.3 µM (active); in [12], 13.3 µM (active).

Values taken from PubChem BioAssay (Tox21).
